Bioassay records from PubChem BioAssay.
ADAM17 inh: ADAM17 inhibition, QFRET primary screen; 0.83% of 370,000 active; inhibition, % at 6.95 µM; recombinant ADAM17, EDANS/DABCYL FRET peptide cleavage; P78536;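 active = inhibition above the mean of compounds lying between control limits plus 3 SD, set per campaign, cut at about 8.5% in these data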
ADAM10 inh: inhibits human ADAM10 | inhibition, % at 7 µM | AID 720582 | 0.62% of 370,000 active | recombinant ADAM10, EDANS/DABCYL FRET peptide cleavage, 3 h | O14672;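 active = inhibition above a per-campaign cutoff equal to the mean of compounds falling between control-based bounds plus 3 SD, cut at about 20% in these data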
KLK7 zymogen act: activates the human kallikrein-7 zymogen; P49862; purified proKLK7, EDANS-DABCYL substrate fluorescence; 100% is mature enzyme control, 0% vehicle; activation, % at 7 µM; 0.9% of 370,000 active; AID 652039;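 active = activation above the mean of all tested compounds plus 3 SD, computed per campaign excluding outliers beyond control limits, cut at about 13% in these data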
Target sequence (P49862 whole entry, looked up): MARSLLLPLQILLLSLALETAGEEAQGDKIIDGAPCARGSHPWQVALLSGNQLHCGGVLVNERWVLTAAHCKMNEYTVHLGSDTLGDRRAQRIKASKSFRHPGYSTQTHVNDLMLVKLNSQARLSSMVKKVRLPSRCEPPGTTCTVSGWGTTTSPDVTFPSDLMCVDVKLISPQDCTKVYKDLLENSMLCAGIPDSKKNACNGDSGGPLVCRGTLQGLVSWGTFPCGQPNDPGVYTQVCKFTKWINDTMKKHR
rRNA inh HTS: inhibitors of bacterial rRNA selective over humanized ribosomes; E. coli WT GFP vs humanized-ribosome RFP mutants, fluorescence, 24 h; active compounds read low; DMSO median 0, no signal -100; GFP signal change (wild-type ribosome), % (test concentration not listed); 1.6% of 350,000 active;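 active = significant combined selectivity score with lowered wild-type GFP, culture density cut under 30%, mutant RFP and density less affected; inactive = any of these conditions unmet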
FGF22 binding: binders of recombinant human FGF22 by thermal shift | Q9HCT0 | SYPRO orange fluorescence; percent of sucrose octasulfate shift, DMSO zero | activity (Tm shift, normalised), % at 9.99 µM | 1.5% of 340,000 active;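 active = mean Tm shift, scaled 0 neutral to 100 positive control, at about 1.3% or above, every replicate too, limit read from the data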
Target sequence (Q9HCT0 whole entry, looked up): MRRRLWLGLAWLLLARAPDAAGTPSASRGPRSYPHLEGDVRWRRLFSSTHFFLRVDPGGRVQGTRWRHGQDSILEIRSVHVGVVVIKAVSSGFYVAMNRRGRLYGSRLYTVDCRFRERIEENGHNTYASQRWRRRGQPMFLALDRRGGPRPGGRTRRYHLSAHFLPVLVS
ADAM10 confirm: human ADAM10 inhibition, confirmation. shares compounds with ADAM10 inh. ADAM10 QFRET peptide cleavage, EDANS fluorescence. inhibition, % at 6.95 µM. 1% of 2,100 active. AID 743208;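 active = inhibition above about 20% chosen separately for each screening run, limit read from the data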
ADAM17 ctr: counter-screen for ADAM10 exosite inhibitors: inhibitors of human ADAM17; shares compounds with ADAM10 inh; ADAM17 QFRET peptide cleavage, EDANS fluorescence; inhibition, % at 6.95 µM; 0.5% of 2,100 active; AID 743214;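 active = mean triplicate inhibition above the solvent-only control wells' mean plus 3 SD, cut at about 12% in these data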
Each line names hits and unclear results; the compound was inactive in the other large screens (follow-up assays come after a bar, where shown). Rows were chosen to be rich in hits. Some 3.8% of all compounds tested hit in one or more screens of this group.

COc1ccc(C(=O)Nc2c(N)nc(SCC(=O)c3ccccc3)[nH]c2=O)cc1	none
COc1ccc(C(=O)N/N=C/c2ccc(OC)c(COc3ccccc3)c2)cc1	ADAM10 inh 70.8 | ADAM10 confirm inactive | ADAM17 ctr inactive
COCC(=O)N1C[C@@H](C)[C@@H](OC)CN(C)C(=O)c2cc(NC(=O)c3ccc(OC)cc3)ccc2OC[C@@H]1C	none (no result: ADAM17 inh, ADAM10 inh, KLK7 zymogen act)
Cc1sc2ncnc(NCCCO)c2c1C	none
C[C@H]1CN([C@@H](C)CO)C(=O)Cc2cc(NS(=O)(=O)c3cn(C)cn3)ccc2O[C@H]1CN(C)Cc1ccc(C(=O)Nc2ccccc2N)cc1	none (no result: ADAM17 inh, ADAM10 inh, KLK7 zymogen act)
COc1cc(NC(=S)Nc2cccc(C)n2)cc(OC)c1OC	none
COc1ccc(S(=O)(=O)N(C)C[C@H]2OCCCC[C@H](C)Oc3ccc(NS(=O)(=O)c4cccs4)cc3C(=O)N([C@H](C)CO)C[C@@H]2C)cc1	none (no result: ADAM17 inh, ADAM10 inh, KLK7 zymogen act)
CN1C(=O)c2cc(NC(=O)Nc3ccccc3F)ccc2OC[C@H]2O[C@@H](CC(=O)NCc3ccc(-c4ccccc4)cc3)CC[C@@H]21	ADAM10 inh 30 | ADAM10 confirm 22 | ADAM17 ctr inactive
COC(=O)[C@]12C[C@H](CC(=O)N3CCN(C(=O)c4ccco4)CC3)C(=O)N(Cc3cccc4ccccc34)C1=C[C@H](C1CCCC1)O[C@@H]2C	ADAM10 inh 20.6 (no result: rRNA inh HTS, FGF22 binding) | ADAM10 confirm inactive | ADAM17 ctr inactive
CCCNC(=O)N1CC2(CCN(CC3CCCC3)CC2)c2c(n(C)c3cc(OC)ccc23)[C@@H]1CO	none (no result: ADAM17 inh, ADAM10 inh, KLK7 zymogen act)
CC(=O)NC[C@H]1[C@@H](c2ccc(C3=CCCC3)cc2)[C@@H](CO)N1C(=O)C1CC1	none (no result: ADAM17 inh, ADAM10 inh, KLK7 zymogen act, FGF22 binding)
C[C@H](CO)N1C[C@H](C)[C@@H](CN(C)S(=O)(=O)c2ccc(Cl)cc2)Oc2ccc(NC(=O)Cc3ccccc3)cc2CC1=O	none (no result: ADAM17 inh, ADAM10 inh, KLK7 zymogen act)
COc1ccc(/C=N/Nc2cc(N3CCCC3)nc(N3CCCC3)n2)cc1	ADAM10 inh 65 | ADAM10 confirm inactive | ADAM17 ctr inactive
COc1ccc(S(=O)(=O)N(CC(=O)Nc2ccc(S(=O)(=O)N3CCOCC3)cc2)c2ccccc2)cc1	ADAM10 inh 23.6 (no result: rRNA inh HTS, FGF22 binding) | ADAM10 confirm inactive | ADAM17 ctr inactive
Cc1cccc([C@@H]2[C@@H]3C(=O)N(Cc4ccccc4)C(=O)[C@@H]3[C@]3(Cc4ccccc4)C(=O)N(c4ccc(C(F)(F)F)cc4)C(=O)N23)c1	ADAM10 inh 20.5 | ADAM10 confirm inactive | ADAM17 ctr inactive
C[C@@H]1CN([C@@H](C)CO)C(=O)c2cc(NC(=O)CCN3CCOCC3)ccc2O[C@H]1CN(C)Cc1ccc(Cl)c(Cl)c1	none (no result: ADAM17 inh, ADAM10 inh, KLK7 zymogen act)
O=C(CCn1c(=O)oc2ccccc21)N1CCN(C(c2ccccc2)c2ccccc2)CC1	ADAM10 inh 27 (no result: rRNA inh HTS, FGF22 binding) | ADAM10 confirm inactive | ADAM17 ctr inactive
O=[N+]([O-])c1cc(CN2CCN(c3ccccc3)CC2)c(O)c2ncccc12	ADAM10 inh 20.4, FGF22 binding 43.1 | ADAM10 confirm inactive | ADAM17 ctr inactive
COc1ccc(N2CCN(C(=O)c3ccc(C(C)(C)C)cc3)CC2)cc1	ADAM10 inh 88.5 (no result: rRNA inh HTS, FGF22 binding) | ADAM10 confirm inactive | ADAM17 ctr inactive
O=C(N[C@@H]1CC[C@H](CCNC(=O)C2CCCC2)O[C@H]1CO)c1ccccn1	none (no result: ADAM17 inh, ADAM10 inh, KLK7 zymogen act)
O=[N+]([O-])c1cc([N+](=O)[O-])c2c(=Nc3ccccc3)n(-c3ccccc3)n(O)c2c1	ADAM10 inh 25 | ADAM10 confirm inactive | ADAM17 ctr inactive
O=C(Nc1cc(Cl)ccc1O)c1cc2n(n1)C(C(F)(F)F)CC(c1ccc3c(c1)OCO3)N2 (stereo unspecified)	ADAM10 inh 29.2 (no result: rRNA inh HTS, FGF22 binding) | ADAM10 confirm inactive | ADAM17 ctr inactive
Cc1ccc(-c2c(C)n([O-])c3c([n+]2=O)CCCC3)cc1	none
COc1cccc(C(=O)Nc2ccc3c(c2)OC[C@@H](C)N(CC2CC2)C[C@H](C)[C@@H](OC)CN(C)C3=O)c1	none (no result: ADAM17 inh, ADAM10 inh, KLK7 zymogen act)
C[C@@H]1CN([C@@H](C)CO)C(=O)Cc2cc(NS(=O)(=O)c3cn(C)cn3)ccc2O[C@@H]1CN(C)C(=O)Nc1ccc(F)cc1	none (no result: ADAM17 inh, ADAM10 inh, KLK7 zymogen act)
CCOC(=O)C1C(=O)C=C(C)C(C(=O)OCC)C1c1cccc([N+](=O)[O-])c1 (stereo unspecified)	ADAM10 inh 20 | ADAM10 confirm inactive | ADAM17 ctr inactive
CO[C@H]1CN(C)C(=O)c2ccc(NC(=O)Nc3ccccc3F)cc2OC[C@@H](C)N(C(C)=O)C[C@@H]1C	none (no result: ADAM17 inh, ADAM10 inh, KLK7 zymogen act)
C=CCN1CCc2cc(O)c(O)cc2C(c2ccccc2)C1 (stereo unspecified)	ADAM10 inh 21 (no result: rRNA inh HTS) | ADAM10 confirm inactive | ADAM17 ctr inactive
COc1ccc(NC(=O)CN2C(=O)C(c3ccccc3)=NC23CCCCCC3)cc1	ADAM10 inh 27 (no result: rRNA inh HTS, FGF22 binding) | ADAM10 confirm inactive | ADAM17 ctr inactive
COc1ccccc1-c1coc2c(CN3C(C)CCCC3C)c(O)ccc2c1=O (stereo unspecified)	none (no result: rRNA inh HTS)
OC(c1ccc2c(c1)OCO2)c1ncc(-c2cccc(C(F)(F)F)c2)[nH]1 (stereo unspecified)	ADAM10 inh 20 (no result: rRNA inh HTS) | ADAM10 confirm inactive | ADAM17 ctr inactive
C[C@@H]1CN([C@@H](C)CO)C(=O)c2cccc(NC(=O)Nc3ccc(F)cc3)c2O[C@@H]1CN(C)Cc1ccc(Oc2ccccc2)cc1	ADAM10 inh 21 | ADAM10 confirm inactive | ADAM17 ctr inactive
O=C(Oc1cccc2c(O)cccc12)c1ccccc1	ADAM10 inh 23.3 (no result: rRNA inh HTS, FGF22 binding) | ADAM10 confirm inactive | ADAM17 ctr inactive
Cc1cc(S(=O)(=O)N2CCc3ccccc3C2)ccc1F	ADAM10 inh 22 | ADAM10 confirm inactive | ADAM17 ctr inactive
O=C(C[C@@H]1CC[C@H](NC(=O)C2CCOCC2)[C@H](CO)O1)NCc1ccncc1	none (no result: ADAM17 inh, ADAM10 inh, KLK7 zymogen act, FGF22 binding)
Cc1ccc(S(=O)(=O)Nc2ccc3c(c2)C(=O)N([C@H](C)CO)C[C@@H](C)[C@@H](CN(C)C(=O)C2CCCCC2)OCCCC[C@H](C)O3)cc1	none (no result: ADAM17 inh, ADAM10 inh, KLK7 zymogen act, FGF22 binding)
C[C@@H]1CN([C@@H](C)CO)C(=O)c2cc(NC(=O)Nc3ccccc3)ccc2O[C@@H](C)CCCCO[C@H]1CN(C)Cc1ccc(C(F)(F)F)cc1	none (no result: ADAM17 inh, ADAM10 inh, KLK7 zymogen act)
CCCn1nc([N+](=O)[O-])c(C(C#N)c2nc3ccccc3o2)c(Cl)c1=O (stereo unspecified)	ADAM10 inh 21.4 (no result: rRNA inh HTS, FGF22 binding) | ADAM10 confirm inactive | ADAM17 ctr inactive
COC(=O)[C@]12C[C@H](CC(=O)NCc3ccc(OC)c(OC)c3)C(=O)N(Cc3cccc4ccccc34)C1=C[C@H](C1CCCC1)O[C@@H]2C	ADAM10 inh 24.1 (no result: rRNA inh HTS, FGF22 binding) | ADAM10 confirm inactive | ADAM17 ctr inactive
O=C(Nc1ccc(Cl)c(Cl)c1)c1ccc(Cn2cc(Cl)cn2)cc1	ADAM10 inh 28.6 | ADAM10 confirm inactive | ADAM17 ctr inactive
